Assay outcomes deposited in PubChem by several laboratories.
An excerpt weighted towards active compounds, which were near 5.2% of everything screened.
NRP1-CendR mod: alters CendR peptide binding to human NRP-1. FAM-RPARPAR peptide binding to NRP-1, fluorescence polarization. O14786. actives 0.85% (n = 360,000). inhibition, % at 25 µM;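 active means inhibition or corrected inhibition above about 18%, plus a signal ratio from 0.5 to 1.5, limit read from the data, passing the limit was not always enough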
ALR inh: blocks human ALR sulfhydryl oxidase activity; P55789; purified ALR, DTT oxidation, H2O2 HRP-luminol luminescence; inhibition, % (concentration not given with the values); actives 3.8% (n = 290,000);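 active means mean replicate inhibition above about 79%, with every replicate also reaching it, limit read from the data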
PfM18AAP inh: blocks P. falciparum M18 aspartyl aminopeptidase. recombinant PfM18AAP, H-Glu-NHMec fluorogenic cleavage. inhibition, % at 7.35 µM. actives 1.2% (n = 290,000). AID 1822;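 active means inhibition above the campaign mean inhibition over all tested compounds plus 3 SD, cut at about 28% in these data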;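 further: 0% = plate median of test compound wells and 100% = 2 mM ZnCl2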
APOBEC3A inh: inhibitors of human APOBEC3A DNA deaminase; P31941; recombinant A3A, FAM/TAMRA ssDNA deamination fluorescence; inhibition, % at 20 µM; actives 0.41% (n = 330,000); AID 493011;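 active means at least 40% inhibition at 20 µM here, with at most 30% in a related deaminase screen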;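 further: plate controls were A3A with DMSO for no effect and wells lacking A3A enzyme for full effect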
Target sequence (P31941 whole entry, looked up): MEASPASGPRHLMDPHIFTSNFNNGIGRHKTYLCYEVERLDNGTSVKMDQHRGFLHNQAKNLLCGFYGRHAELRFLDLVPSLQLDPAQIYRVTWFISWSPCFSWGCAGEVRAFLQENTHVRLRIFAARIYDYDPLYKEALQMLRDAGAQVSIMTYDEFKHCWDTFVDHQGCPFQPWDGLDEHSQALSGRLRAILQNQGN
CR mimetic SO: yeast age-related superoxide inhibition as caloric restriction mimetic; S. cerevisiae aged cells, superoxide DHE fluorescence; active compounds read low; superoxide response (% of plate mean), % at 10 µM; actives 0.18% (n = 330,000); AID 2690;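 active means superoxide response under a set limit, about three screen SD below normal, cut at about 65% in these data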;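 further: yeast aged for seven days with compound at 30 °C before DHE staining; 100% = average MFI of all compound-treated wells on the plate with controls excluded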
APOBEC3G inh: inhibitors of human APOBEC3G DNA deaminase. Q9HC16. recombinant A3G, ssDNA deamination FAM/TAMRA fluorescence. inhibition, % at 20 µM. actives 0.28% (n = 330,000);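 active means inhibition of at least 40% at 20 µM, with no more than 30% in the related APOBEC3A deaminase screen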;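 further: plate controls were DMSO wells with A3G for no effect and wells lacking A3G enzyme for full effect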
Target sequence (Q9HC16 whole entry, looked up): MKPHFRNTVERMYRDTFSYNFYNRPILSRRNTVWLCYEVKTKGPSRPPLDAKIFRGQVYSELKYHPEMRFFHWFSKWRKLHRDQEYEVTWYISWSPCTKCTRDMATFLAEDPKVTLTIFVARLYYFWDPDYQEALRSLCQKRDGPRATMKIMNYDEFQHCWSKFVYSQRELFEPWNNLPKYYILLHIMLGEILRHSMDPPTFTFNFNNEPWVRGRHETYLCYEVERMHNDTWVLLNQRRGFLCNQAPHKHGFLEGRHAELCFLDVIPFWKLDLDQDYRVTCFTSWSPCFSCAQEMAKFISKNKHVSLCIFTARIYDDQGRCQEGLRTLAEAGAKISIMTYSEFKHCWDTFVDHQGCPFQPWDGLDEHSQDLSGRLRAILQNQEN
Starred values were filed as active, the others as inactive; i = inactive; · = not tested or not shown.

SMILES	NRP1-CendR mod	ALR inh	PfM18AAP inh	APOBEC3A inh	CR mimetic SO	APOBEC3G inh
C#CCOCCOCCOCCNc1nc(N2CCN(C(=O)CCCCCCCCCCNC(=O)Cn3cc(CCCCCN)nn3)CC2)nc(N2CCN(C(=O)CCCCCCCCCCNC(=O)Cn3cc(CCCCCN)nn3)CC2)n1	18.4*	-14.2	·	-9.9	104.5	-8.1
Cc1cc(-n2c(C)cc(C(=O)CSc3ncnc4ccccc34)c2C)no1	-9.4	98.3*	4.0	-1.7	95.7	-4.2
COc1ccc(-c2csc(Nc3ccc(S(=O)(=O)Nc4cc(C)on4)cc3)n2)cc1	-18.4	98.1*	14.1	-7.4	119.5	-7.0
Cc1ccccc1S(=O)(=O)Cc1ccc(C(=O)NCc2cccnc2)o1	49.0*	-3.7	-5.4	1.1	86.1	-0.9
COc1ccc(CCNC(=O)C2CCN(C(=O)c3ccc(Br)cc3)CC2)cc1OC	-6.8	-5.6	4.8	-0.7	92.5	0.2
Cc1ccc(C(=O)O/N=C(/c2nonc2N)N(C)C)cc1	-5.8	·	-12.8	-0.9	74.9	1.9
CN(C)CCN(C(=O)c1ccc2c(c1)OCCO2)c1nc2cc3c(cc2s1)OCO3	24.6*	23.6	4.3	3.2	90.5	2.7
CC(C)C1C(C#N)=C(N)Oc2n[nH]c(-c3ccc4ccccc4c3)c21 (stereo not drawn)	27.2*	2.2	1.3	-5.4	113.8	-6.2
CC(c1ccccc1)N1C(=O)OC(C)(C)C1(C)O (stereo not drawn)	10.0	·	·	-2.4	·	-2.4
CSc1sc(-c2ccnc(=S)[nH]2)c(-c2ccccc2)c1C#N	-0.5	96.0*	11.2	-1.5	98.2	-3.9
COc1cc(/C=N/NC(=O)CCC(=O)Nc2ccc(F)cc2)ccc1O	-1.0	38.3	4.4	-3.6	99.7	-2.9
Cn1c(N)c(C(=O)COC(=O)C2CC(O)CN2S(=O)(=O)c2ccc(Cl)cc2)c(=O)n(C)c1=O (stereo not drawn)	0.2	-1.1	0.8	1.9	91.7	-7.1
COc1cccc(-c2nc(SCC(=O)Nc3nc(-c4ccccc4)c(C)s3)[nH]c(=O)c2C#N)c1	-37.4	98.6*	7.3	-1.5	106.2	-1.7
CCOc1ccc(S(=O)(=O)NNC(=O)c2cc3ccccc3o2)cc1	43.0*	28.7	13.0	-3.5	98.1	-5.7
O=C(Nc1ccc(C(=O)O)cc1)/C(=C\c1ccco1)NC(=O)c1ccc(Br)cc1	-4.4	·	·	·	·	·
Nc1cccc2c1C(=O)N(C(=O)/C=C/c1cccc(F)c1)C2=O	-10.3	98.4*	-6.9	3.7	85.1	-2.7
Cc1cc(C(C)(C)C)nc2[nH]n(-c3ccccc3)c(=O)c12	-6.2	96.3*	6.3	-4.3	101.1	-5.7
O=C(COc1ccccc1)NCCSCc1ccco1	-4.8	81.9*	-0.9	3.7	94.3	0.7
CC(=O)/C=C(\C)Nc1ccccc1O	-6.5	51.2	29.0*	-1.2	89.5	1.2
S=C(NCCCN1CCOCC1)Nc1ccc(-c2nc3ccccc3[nH]2)cc1	2.5	98.0*	17.9	-3.4	112.4	-1.1
O=c1/c(=C\c2ccc(F)cc2)sc2n1CCCN=2	12.7	49.0	1.2	1.5	101.5	-3.8
Cc1[nH]n(-c2ccccc2)c(=O)c1-c1ccccc1	0.5	70.2	-5.5	0.0	103.2	0.0
COc1cc(/C=N/NS(=O)(=O)c2ccc(C)c([N+](=O)[O-])c2)cc([N+](=O)[O-])c1O	9.1	93.4*	8.6	-3.6	109.7	-3.9
Nc1ccc(C(=O)Nc2ccc3nc(-c4ccncc4)[nH]c3c2)cc1	-23.9	-18.2	-10.0	-2.4	103.2	-10.1
COc1ccc(C(C)(C)C)cc1NC(=O)c1ccc[n+]([O-])c1	17.4	·	-8.1	-4.5	93.0	-11.6
SMILES	NRP1-CendR mod	ALR inh	PfM18AAP inh	APOBEC3A inh	CR mimetic SO	APOBEC3G inh
CSCc1ccc(C(=O)NCc2ccc(C)cc2)cc1	-5.2	8.0	-9.2	1.7	90.0	1.1
NC(=O)Cn1c(=O)n(CCc2ccccc2)c(=O)c2c3c(sc21)CCCC3	-14.8	-2.0	-7.0	5.6	95.1	3.4
COc1ccc(-n2c(=S)[nH]c3cc(C(=O)NC4CCCCC4)ccc3c2=O)c(OC)c1	-1.8	91.1*	-2.5	1.0	107.4	-17.0
CC(C)(C)CC(C)(C)SSc1n[nH]c(=S)s1	8.5	·	·	·	·	·
CCOc1ccc(S(=O)(=O)Nc2cccc(C(=O)NCC(c3ccco3)N3CCCC3)c2)cc1 (stereo not drawn)	-16.1	-2.3	·	0.3	108.5	-0.8
Cc1ccc(C(=O)CSc2ncn[nH]2)cc1	5.2	55.1	21.9	-1.2	94.4	-4.0
CCOC(=O)C1=C(C)NC(C)=C(C(=O)OCC)C1C(=O)O	1.8	5.1	-0.8	-1.9	107.5	-2.1
CCOC(=O)[C@H]1[C@H]2COc3ccccc3[C@@H]2N2C(=O)c3cc(Cl)ccc3NC(=O)[C@@]12C	23.3*	·	·	-2.1	·	-8.3
CC(=O)N1CCSc2ccc(S(=O)(=O)Nc3ccc(C)cc3)cc21	21.9*	-4.4	-3.4	-4.9	112.3	-4.9
Cc1cccc(NCc2ccccc2O)c1	9.3	98.9*	-9.3	-1.2	94.0	-3.9
CC(C)(C)c1nnc(SCC(=O)Nc2ccc(N3CCCCC3)cc2)n1N	-7.2	99.2*	·	-5.4	125.9	-5.5
O=C(N[C@@H](Cc1ccccc1)C(=O)NC1CCCCCC1)c1ccco1	0.1	-7.9	-0.2	5.1	100.3	6.5
CC(Sc1nncn1C)C(=O)Nc1ccc(N2CCCCC2)cc1 (stereo not drawn)	-16.6	92.2*	·	-2.2	104.5	-9.4
Cc1ccc(NC(=O)CCN2C(=O)c3ccncc3C2=O)cc1	0.7	-8.4	-1.3	0.1	99.6	-0.1
COc1ccc2c(c1)[nH]c1c(=O)n(CCCN3CCOCC3)cnc12	-5.9	·	0.8	-1.5	95.5	-4.9
Cc1cc(C)n(S(=O)(=O)c2cc(C)c(C)cc2C)n1	13.5	-6.6	0.0	-2.5	89.5	-2.9
Cc1cc(C(F)(F)F)nn1CC(=O)NCC1CCCO1 (stereo not drawn)	3.2	-9.5	5.5	3.2	100.2	-4.6
CCOC(=O)c1c(C#N)c(SCC(=O)Nc2ccc(OC)cc2)nc2c1CN(CC)CC2	2.6	99.3*	-13.5	0.3	85.5	3.0
O=C(c1ccccc1)C1CCN(c2ncccc2[N+](=O)[O-])CC1	-6.8	-6.4	-8.8	-2.6	104.7	-6.7
O=C(NNc1ccccc1)Nc1ccccc1F	0.5	-0.1	30.0*	-0.3	102.5	-8.1
COc1ccc(C(=O)OCC#CCSc2nnc(-c3cccc4ccccc34)o2)cc1	24.4	-4.8	·	-0.9	102.5	-2.9
COc1cccc(/C=N/NC(=O)c2cccs2)c1	11.8	0.4	-5.7	0.6	88.2	10.7
O=C1N/C(=N/O)S/C1=C\c1ccccc1-n1cccn1	-12.2	93.5*	2.0	-3.0	99.9	-5.9
Nc1nc2cc(S(=O)(=O)NC3=NCCCCC3)ccc2s1	3.1	90.8*	2.8	-0.2	95.2	-2.2
NC(=O)C1CCN(c2nc(-c3ccc4c(c3)OCCO4)cs2)CC1	·	98.4*	·	-5.7	102.1	-8.1
COC(=O)CCn1nnc(-c2cccs2)n1	-6.6	5.2	0.2	-2.5	101.6	-4.3
COc1ccc(O)c(/C=N/NC(=S)Nc2cccnc2)c1	-0.7	66.2	19.6	-4.5	110.9	-4.8
